# Screening results as filed in PubChem.
# DT40 TDP1 CPT: DT40-hTDP1 cell growth loss with CPT. chicken DT40 Tdp1-/-;hTDP1 cells + 20 nM CPT, ATP luminescence, 48 h. actives 12% (n = 420,000). AID 686979. Potency, µM (highest dose often 46.2 µM), usual class: inhibitors; further: nearly all actives have a fitted effect of over 55% in size
#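 Cell growth measured by CellTiter-Glo luminescence after a minimum 48 h, 37 C compound exposure with 20 nM CPT in Tdp1-knockout DT40 cells stably expressing hTDP1, seeded 400/well; qHTS titration format.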
# TGFb inhibitor: inhibitors of TGF-b signaling; HepG2 CAGA-GFP TGF-b/SMAD3 reporter, GFP fluorescence, 18 h; TGF-beta stimulated, 500 pg/mL final; Potency, µM (highest dose often 46.1 µM), hits mostly inhibitors; actives 1.2% (n = 410,000); further: nearly all actives have a fitted effect of over 65% in size
#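 Cell-based qHTS in HEPG2 carrying a CAGA-GFP Smad reporter; compounds added before 500 pg/mL final TGF-beta, 18 h incubation at 37 degrees C, GFP fluorescence quantified per cell by imaging cytometry.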
# HepG2 viability: kills HepG2 cells in TGF-b inhibitor counter-screen; HepG2 CAGA-GFP viability, ATP luminescence, 18 h; Potency, µM (doses to about 46.1 µM), actives largely listed as cytotoxic; actives 0.76% (n = 410,000)
#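 HepG2 CAGA-GFP cells (1000/well, DMEM with 1% FBS) received compound, then TGF-beta at 500 pg/mL final, and were incubated 18 hours at 37 degrees C. Viability was read by CellTiter-Glo luminescence. Media-only wells were set as complete cell-killing and DMSO as no toxicity.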
# S-ASM inh: inhibitors of human secretory acid sphingomyelinase | P17405 | AID 504937 | Potency, µM (series often up to 57.5 µM), actives largely listed as inhibitors | actives 0.006% (n = 340,000) | placental ASM, HMU-PC fluorogenic substrate, 60 min
# Target sequence (P17405 47-631 limits assumed): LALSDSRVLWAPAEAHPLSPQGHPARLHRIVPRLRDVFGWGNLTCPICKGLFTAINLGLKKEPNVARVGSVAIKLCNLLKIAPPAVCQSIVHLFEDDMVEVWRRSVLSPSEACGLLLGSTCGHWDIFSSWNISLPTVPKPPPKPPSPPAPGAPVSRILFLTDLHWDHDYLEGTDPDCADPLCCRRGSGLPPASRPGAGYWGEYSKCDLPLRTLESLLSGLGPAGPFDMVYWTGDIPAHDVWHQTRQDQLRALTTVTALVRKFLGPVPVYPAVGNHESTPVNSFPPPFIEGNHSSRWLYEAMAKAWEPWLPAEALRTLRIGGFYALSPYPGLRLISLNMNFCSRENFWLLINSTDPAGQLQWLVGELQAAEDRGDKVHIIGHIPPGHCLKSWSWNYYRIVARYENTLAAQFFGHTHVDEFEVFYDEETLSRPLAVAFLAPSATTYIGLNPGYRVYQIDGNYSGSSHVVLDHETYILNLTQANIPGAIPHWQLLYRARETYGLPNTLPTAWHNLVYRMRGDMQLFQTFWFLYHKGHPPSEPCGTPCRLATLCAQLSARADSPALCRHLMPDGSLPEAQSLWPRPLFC
#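 Fluorogenic HMU-PC substrate (9 uM final) is turned over by placental ASM in 60 min at 37 C after a 10 min compound preincubation. Reaction ended by alkaline stop (pH 10), with fluorescence read at 386/447 nm.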
# IL1B secr inh: inhibitors of inflammasome signaling (IL-1 beta secretion) | THP-1 LPS/ATP IL-1B secretion, AlphaLISA, 16 h; hits give low values | activity change, % at 57.5 µM | actives 4.7% (n = 360,000); in the data active means activity change below about -50%; inconclusive means mostly about -30% to -49%
#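 THP-1 cells pretreated 1 hr with compounds (up to 57.5 uM final), then stimulated with LPS (250 ng/mL final) plus ATP (1.25 mM final); secreted IL-1B measured by AlphaLISA after 16 hr, decreased signal indicating inhibition.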
# DT40 TDP1 no CPT: qHTS for Inhibitors of human tyrosyl-DNA phosphodiesterase 1 (TDP1): qHTS in cells in absence of CPT; actives 15% (n = 420,000); DT40 Tdp1-/- hTDP1 cells, no CPT, ATP luminescence, 48 h; Potency, µM (top dose mostly 46.2 µM), hits mostly inhibitors; further: nearly all actives have a fitted effect of over 55% in size
#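 No-CPT arm: Tdp1-/-;hTDP1 DT40 cells (400/well) plus compounds, incubated ≥48 hr at 37 °C. Readout CellTiter-Glo luminescence.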
# Numbers stand for hits; – = inactive; ? = inconclusive; · = not tested or not shown. A selection: hits, their analogues and other compounds. The true share with any hit is near 19%. Unless noted, the call rests on the fitted dose curve; in most records, active means well fitted curve in the direction sought with a large enough effect; inconclusive means small, poorly fitted or top-dose-only effect, or another doubt; inactive means no such curve, though single readings can be large; an effect the other way counts as inactive or inconclusive.
SMILES,DT40 TDP1 CPT,TGFb inhibitor,HepG2 viability,S-ASM inh,IL1B secr inh,DT40 TDP1 no CPT
Cc1ccc(C)c(CN2C(=O)C(O)(c3c[nH]c4ccccc34)c3ccccc32)c1 (stereo unspecified),29µM,?,–,·,·,23µM
C/C(=N/NC(=O)c1sc(NS(=O)(=O)c2ccccc2)nc1C)c1sc(N)nc1C,–,–,–,–,–,–
CN(c1ccccc1)S(=O)(=O)c1cccc(NC(=O)c2ccc3ncsc3c2)c1,10µM,?,–,–,-69,?
CCCc1[nH]nc2c1C(C1CCCCC1)C(C#N)=C(N)O2 (stereo unspecified),?,?,–,–,-95,?
O=C(CNC(=O)c1cccc(Cl)c1)Nc1ccc(F)c(F)c1F,–,–,–,–,–,–
CC(C)c1ccccc1NC(=O)COC(=O)c1cc([N+](=O)[O-])ccc1N1CCOCC1,?,–,–,–,–,18µM
Cc1ccc(NC(=O)CN(C)C(=O)c2cccc(S(=O)(=O)N3CCc4ccccc43)c2)cc1,21µM,?,–,–,–,16µM
O=C(O)c1ccc(Nc2ccc(Cl)c(Cl)c2)c([N+](=O)[O-])c1,?,–,–,–,–,–
CCCc1[nH]nc2c1C(c1ccsc1)C(C#N)=C(N)O2 (stereo unspecified),16µM,–,–,–,-228,?
Cc1ccc(S(=O)(=O)Nc2cccc(-n3cnnn3)c2)cc1C,–,–,–,–,–,–
Cc1ccccc1NC(=S)NCCC(c1ccccc1)c1ccccc1,?,?,–,–,-62,?
Cc1noc(C)c1S(=O)(=O)Nc1ccc(O)c2c(=O)cc(-c3ccccc3Cl)oc12,–,–,–,–,–,?
CCOC(=O)C1(Cc2cccc(OC)c2)CCN(Cc2ccccc2)CC1,?,–,–,–,–,?
C/C(=N\NC(=S)Nc1c(C)cccc1C)c1ccc(OC(F)F)cc1,10.3µM,?,–,–,–,9.2µM
c1ccc(-c2cc3nccc(-c4ccccn4)n3n2)cc1,–,–,–,–,–,?
O=C(C=Cc1cccs1)c1cccs1,?,–,–,–,–,26µM
O=C(Cc1cccc(NC(=O)C2CCN(C(=O)C3CC3)CC2)c1)Nc1cccc(C(=O)N2CCCCC2)c1,–,–,–,–,–,–
O[C@H]1C[C@H](c2ccccc2)N(Cc2cccs2)C[C@@H]1n1cc(C2CC2)nn1,?,?,–,·,–,21µM
O=C(/C=C/[C@H]1O[C@@H](n2cnc3c(NC(=O)c4ccccc4)ncnc32)[C@H](O)[C@@H]1O)NCC(c1ccccc1)c1ccccc1,?,–,–,·,–,?
COC(=O)[C@@]12C[C@@H](CC(=O)N3CCOCC3)C(=O)N(Cc3ccco3)C1=CCC(C)(C)C2,–,·,·,·,–,–
CCOC(=O)C1(CCOc2ccccc2)CCN(Cc2ccc(-n3cccn3)cc2)CC1,?,–,–,–,–,16µM
CCOc1ccccc1N1CCN(C(=O)c2ccc3nc(N)sc3c2)CC1,–,–,–,–,–,?
COc1ccc(OC)c(CNc2nc3ccccc3n2CCN2CCCCC2)c1,?,–,–,–,–,?
Cc1ccc(C)c(Cn2nnc3c(=O)[nH]c(C(=O)NCc4ccco4)nc32)c1,?,–,–,–,–,–
Cc1cccc(C)c1NC(=O)C(c1ccc(C(F)(F)F)cc1)n1c(=O)c(-c2ccccc2)nc2ccccc21 (stereo unspecified),?,·,·,·,–,?
SMILES,DT40 TDP1 CPT,TGFb inhibitor,HepG2 viability,S-ASM inh,IL1B secr inh,DT40 TDP1 no CPT
COc1ccc(N(CC(=O)NCCSCc2ccccc2C)S(=O)(=O)c2ccccc2)cc1,16µM,–,–,·,–,16µM
CC(C)c1c(C(=O)N(C)C2CCN(C)CC2)cnn1-c1nccc(-c2ccco2)n1,–,·,·,·,·,–
Cc1cccc(N2CCN(C(=O)c3cccc(-n4c(C)nc5cccnc54)c3)CC2)c1C,7.3µM,–,–,·,·,5.8µM
CCOC(=O)c1sc(NC(=O)c2c(-c3ccccc3)c(-c3ccccc3)nn(C)c2=O)nc1C,?,–,–,·,·,16µM
CCNc1oc(COc2cccc(C)c2)nc1C#N,?,–,–,–,–,–
COc1cccc(NC(=O)CSc2nc(-c3ccccc3)nc3c2Cc2cc(Cl)ccc2O3)c1,–,–,–,·,·,–
CCOC(=O)CSCC(=O)N1N=C(c2cccs2)CC1c1ccc(F)cc1 (stereo unspecified),14.6µM,–,–,–,–,?
COc1ccc2c(c1)Cc1sc(NC(=O)c3cccs3)nc1-2,?,–,–,–,–,21µM
CC(C)(C)c1ccc(C2CC2C(=O)N/N=C\c2ccc[nH]2)cc1 (stereo unspecified),?,?,–,–,-60.7,?
Clc1cccc(-c2nc3ccc(Br)cn3c2Cc2ccsc2)c1,–,?,–,·,–,?
O=C(Nc1nccs1)c1ccc(S(=O)(=O)N2CCOCC2)cc1,?,–,–,–,–,16µM
COc1ccc(-n2nc3c(N4CCC(C(=O)NCc5cccc(F)c5)CC4)nnc(C)c3c2C)cc1,9.2µM,10µM,15.8µM,·,·,10.3µM
CCN1C(=O)/C(=C/C=C2/Sc3ccc4ccccc4c3N2CCO)SC1=S,?,–,–,–,–,?
CCOc1ccc(/C=N/NC(=O)C(O)c2ccccc2)c(O)c1 (stereo unspecified),4.1µM,–,–,–,–,?
N#Cc1c(-c2ccccc2)cc(-c2ccccc2)nc1SCC(=O)Nc1ccc(Cl)cc1,–,–,–,·,·,–
CC(C)(C)c1nn(-c2ccccc2)c2[nH]c(=O)c(CNCc3ccc4c(c3)OCO4)cc12,18.4µM,?,–,–,–,?
CCOC(=O)C1=C(C)N(c2ccccc2)C(=O)/C1=C\c1cccs1,?,–,–,–,?,?
